# ChEMBL document CHEMBL1961873, “Compounds: GSK PKIS; Assays: Nanosyn kinase panel” (2012)
# Tests used:
# [1] = target: Sphingosine kinase 1 (Homo sapiens) (UniProt Q9NYA1); conditions: at 1 µM;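 note: mean SPHK1 inhibition value reported from the GSK PKIS kinase panel screen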
# [2] = target: T1, Sphingosine kinase 2 (Homo sapiens) (UniProt Q9NRA0); conditions: at 0.1 µM
# T1 sequence (whole entry): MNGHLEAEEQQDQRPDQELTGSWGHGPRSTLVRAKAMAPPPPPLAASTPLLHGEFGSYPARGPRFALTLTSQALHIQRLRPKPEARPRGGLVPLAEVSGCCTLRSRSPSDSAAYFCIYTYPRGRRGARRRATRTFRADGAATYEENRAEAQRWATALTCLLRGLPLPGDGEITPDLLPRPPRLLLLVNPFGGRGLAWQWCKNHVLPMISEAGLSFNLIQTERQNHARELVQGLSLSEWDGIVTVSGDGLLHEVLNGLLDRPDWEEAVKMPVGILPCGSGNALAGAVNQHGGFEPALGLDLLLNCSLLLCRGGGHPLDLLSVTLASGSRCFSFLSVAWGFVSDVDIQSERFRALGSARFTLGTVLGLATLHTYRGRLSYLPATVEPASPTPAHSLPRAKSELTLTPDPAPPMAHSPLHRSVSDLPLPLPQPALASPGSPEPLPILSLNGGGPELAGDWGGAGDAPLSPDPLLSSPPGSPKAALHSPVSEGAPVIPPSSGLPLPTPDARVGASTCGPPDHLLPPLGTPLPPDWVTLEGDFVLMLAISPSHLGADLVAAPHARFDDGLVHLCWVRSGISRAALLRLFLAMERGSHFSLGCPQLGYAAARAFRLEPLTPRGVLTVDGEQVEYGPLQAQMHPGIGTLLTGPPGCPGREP
# [3] = target: T1, Sphingosine kinase 2 (Homo sapiens); conditions: at 1 µM
# [4] = target: Casein kinase II subunit alpha (Homo sapiens) (UniProt P68400); conditions: at 0.1 µM
# [5] = target: Casein kinase II subunit alpha (Homo sapiens) (UniProt P68400); conditions: at 1 µM
# [6] = target: T2, Inhibitor of nuclear factor kappa-B kinase subunit alpha (Homo sapiens) (UniProt O15111); conditions: at 0.1 µM
# T2 sequence (whole entry): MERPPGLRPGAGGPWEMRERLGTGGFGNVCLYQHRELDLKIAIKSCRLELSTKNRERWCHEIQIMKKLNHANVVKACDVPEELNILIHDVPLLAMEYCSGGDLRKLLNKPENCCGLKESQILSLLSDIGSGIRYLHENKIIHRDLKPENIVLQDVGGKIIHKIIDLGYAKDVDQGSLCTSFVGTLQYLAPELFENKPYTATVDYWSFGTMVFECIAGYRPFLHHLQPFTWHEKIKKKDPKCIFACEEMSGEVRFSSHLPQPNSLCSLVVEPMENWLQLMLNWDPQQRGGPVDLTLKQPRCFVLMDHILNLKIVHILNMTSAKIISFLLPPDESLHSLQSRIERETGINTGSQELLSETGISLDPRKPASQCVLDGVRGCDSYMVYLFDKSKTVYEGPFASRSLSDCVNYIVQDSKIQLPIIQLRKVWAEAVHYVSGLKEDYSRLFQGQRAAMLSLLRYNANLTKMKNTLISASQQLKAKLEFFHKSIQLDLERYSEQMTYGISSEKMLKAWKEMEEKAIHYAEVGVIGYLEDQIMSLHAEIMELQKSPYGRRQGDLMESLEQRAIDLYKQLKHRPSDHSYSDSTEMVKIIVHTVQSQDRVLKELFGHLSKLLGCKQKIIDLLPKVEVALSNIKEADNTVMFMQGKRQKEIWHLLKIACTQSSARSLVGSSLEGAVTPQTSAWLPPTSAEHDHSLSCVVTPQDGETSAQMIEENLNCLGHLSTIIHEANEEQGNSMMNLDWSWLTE
# [7] = target: T2, Inhibitor of nuclear factor kappa-B kinase subunit alpha (Homo sapiens); conditions: at 1 µM
# [8] = target: T3, Inhibitor of nuclear factor kappa-B kinase subunit beta (Homo sapiens) (UniProt O14920); conditions: at 0.1 µM
# T3 sequence (whole entry): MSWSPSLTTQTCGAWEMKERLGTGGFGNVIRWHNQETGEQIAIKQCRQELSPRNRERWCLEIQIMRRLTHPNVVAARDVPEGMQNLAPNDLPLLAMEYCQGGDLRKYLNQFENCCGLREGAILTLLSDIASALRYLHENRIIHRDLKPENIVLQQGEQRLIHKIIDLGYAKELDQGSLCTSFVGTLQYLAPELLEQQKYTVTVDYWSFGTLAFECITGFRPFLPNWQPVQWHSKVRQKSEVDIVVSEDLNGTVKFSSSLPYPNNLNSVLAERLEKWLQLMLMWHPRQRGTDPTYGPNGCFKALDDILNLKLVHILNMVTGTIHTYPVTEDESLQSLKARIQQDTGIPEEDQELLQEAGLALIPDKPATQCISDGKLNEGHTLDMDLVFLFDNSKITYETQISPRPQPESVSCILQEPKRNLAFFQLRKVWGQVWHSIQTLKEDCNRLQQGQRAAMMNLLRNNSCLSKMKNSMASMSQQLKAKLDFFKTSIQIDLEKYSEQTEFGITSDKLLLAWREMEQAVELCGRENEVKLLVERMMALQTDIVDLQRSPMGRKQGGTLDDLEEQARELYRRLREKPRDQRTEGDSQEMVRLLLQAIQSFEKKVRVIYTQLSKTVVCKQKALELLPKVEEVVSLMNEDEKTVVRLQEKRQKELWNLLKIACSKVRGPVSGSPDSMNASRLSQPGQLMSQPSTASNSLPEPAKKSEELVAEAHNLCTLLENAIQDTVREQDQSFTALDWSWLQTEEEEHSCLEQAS
# [9] = target: T3, Inhibitor of nuclear factor kappa-B kinase subunit beta (Homo sapiens); conditions: at 1 µM
# [10] = target: T4, Inhibitor of nuclear factor kappa-B kinase subunit epsilon (Homo sapiens) (UniProt Q14164); conditions: at 0.1 µM
# T4 sequence (whole entry): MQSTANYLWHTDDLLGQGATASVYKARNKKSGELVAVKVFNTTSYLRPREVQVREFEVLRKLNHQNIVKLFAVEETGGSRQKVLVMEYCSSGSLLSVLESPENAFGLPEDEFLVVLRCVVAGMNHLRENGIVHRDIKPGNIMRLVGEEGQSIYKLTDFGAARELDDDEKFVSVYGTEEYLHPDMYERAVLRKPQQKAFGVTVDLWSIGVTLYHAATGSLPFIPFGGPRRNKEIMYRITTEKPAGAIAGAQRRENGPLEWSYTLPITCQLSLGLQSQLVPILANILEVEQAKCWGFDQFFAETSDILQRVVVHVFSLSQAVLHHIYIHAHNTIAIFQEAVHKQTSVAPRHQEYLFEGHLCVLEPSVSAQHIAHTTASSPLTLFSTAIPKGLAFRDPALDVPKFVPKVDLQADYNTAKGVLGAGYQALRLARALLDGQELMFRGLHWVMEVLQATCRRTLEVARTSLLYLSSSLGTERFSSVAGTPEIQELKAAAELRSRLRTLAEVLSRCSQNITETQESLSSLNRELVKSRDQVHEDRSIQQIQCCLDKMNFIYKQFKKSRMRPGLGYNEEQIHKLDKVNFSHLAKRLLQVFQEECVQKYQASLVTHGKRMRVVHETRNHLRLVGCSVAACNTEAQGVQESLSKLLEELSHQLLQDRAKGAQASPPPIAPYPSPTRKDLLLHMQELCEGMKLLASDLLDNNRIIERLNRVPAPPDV
# [11] = target: T4, Inhibitor of nuclear factor kappa-B kinase subunit epsilon (Homo sapiens); conditions: at 1 µM
# [12] = target: T5, Serine/threonine-protein kinase Nek1 (Homo sapiens) (UniProt Q96PY6); conditions: at 0.1 µM
# T5 sequence (whole entry): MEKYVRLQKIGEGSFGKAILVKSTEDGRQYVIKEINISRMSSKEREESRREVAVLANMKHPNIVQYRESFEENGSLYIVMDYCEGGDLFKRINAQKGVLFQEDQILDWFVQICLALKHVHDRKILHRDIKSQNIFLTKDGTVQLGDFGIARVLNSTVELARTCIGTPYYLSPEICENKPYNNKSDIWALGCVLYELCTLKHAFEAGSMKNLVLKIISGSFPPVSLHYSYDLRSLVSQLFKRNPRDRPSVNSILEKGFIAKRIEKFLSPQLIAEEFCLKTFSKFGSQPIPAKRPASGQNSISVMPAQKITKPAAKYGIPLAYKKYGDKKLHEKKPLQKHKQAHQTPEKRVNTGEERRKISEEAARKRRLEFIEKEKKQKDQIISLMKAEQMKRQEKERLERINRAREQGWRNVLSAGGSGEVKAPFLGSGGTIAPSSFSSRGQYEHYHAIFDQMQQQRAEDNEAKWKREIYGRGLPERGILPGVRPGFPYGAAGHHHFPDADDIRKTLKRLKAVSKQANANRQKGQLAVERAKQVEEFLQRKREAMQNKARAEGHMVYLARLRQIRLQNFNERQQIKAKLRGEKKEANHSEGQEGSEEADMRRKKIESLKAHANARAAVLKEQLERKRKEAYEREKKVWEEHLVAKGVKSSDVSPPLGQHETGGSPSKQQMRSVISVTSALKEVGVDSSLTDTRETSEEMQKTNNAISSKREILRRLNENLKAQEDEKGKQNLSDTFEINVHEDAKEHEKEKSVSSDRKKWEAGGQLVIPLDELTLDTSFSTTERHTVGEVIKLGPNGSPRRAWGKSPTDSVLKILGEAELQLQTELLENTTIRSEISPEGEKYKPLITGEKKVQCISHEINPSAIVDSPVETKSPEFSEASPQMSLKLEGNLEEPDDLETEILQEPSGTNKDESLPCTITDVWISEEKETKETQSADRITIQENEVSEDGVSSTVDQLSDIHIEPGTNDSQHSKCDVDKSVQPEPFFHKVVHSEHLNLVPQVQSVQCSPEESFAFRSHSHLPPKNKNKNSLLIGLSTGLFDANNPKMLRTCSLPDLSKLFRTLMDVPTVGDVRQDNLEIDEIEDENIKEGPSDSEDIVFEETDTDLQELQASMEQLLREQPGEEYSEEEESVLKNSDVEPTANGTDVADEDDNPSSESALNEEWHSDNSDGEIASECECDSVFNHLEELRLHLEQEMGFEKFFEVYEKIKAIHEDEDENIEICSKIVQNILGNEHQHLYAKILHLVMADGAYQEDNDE
# [13] = target: T5, Serine/threonine-protein kinase Nek1 (Homo sapiens); conditions: at 1 µM
# [14] = target: T6, Serine/threonine-protein kinase Nek2 (Homo sapiens) (UniProt P51955); conditions: at 0.1 µM
# T6 sequence (whole entry): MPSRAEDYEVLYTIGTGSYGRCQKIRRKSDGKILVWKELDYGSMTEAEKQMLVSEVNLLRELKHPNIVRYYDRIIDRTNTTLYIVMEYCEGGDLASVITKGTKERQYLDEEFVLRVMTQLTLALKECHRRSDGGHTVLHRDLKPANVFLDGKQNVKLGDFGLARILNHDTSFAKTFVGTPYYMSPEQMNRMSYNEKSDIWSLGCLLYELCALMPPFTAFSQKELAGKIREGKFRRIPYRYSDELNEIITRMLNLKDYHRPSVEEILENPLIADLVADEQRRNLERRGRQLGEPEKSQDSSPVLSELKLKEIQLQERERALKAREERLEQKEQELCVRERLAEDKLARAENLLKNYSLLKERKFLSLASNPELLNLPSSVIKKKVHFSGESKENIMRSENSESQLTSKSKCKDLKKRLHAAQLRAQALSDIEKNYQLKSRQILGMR
# [15] = target: T6, Serine/threonine-protein kinase Nek2 (Homo sapiens); conditions: at 1 µM
# [16] = target: Serine/threonine-protein kinase Nek6 (Homo sapiens) (UniProt Q9HC98); conditions: at 0.1 µM
# [17] = target: Serine/threonine-protein kinase Nek6 (Homo sapiens) (UniProt Q9HC98); conditions: at 1 µM
# [18] = target: Serine/threonine-protein kinase Nek7 (Homo sapiens) (UniProt Q8TDX7); conditions: at 0.1 µM
# [19] = target: Serine/threonine-protein kinase Nek7 (Homo sapiens) (UniProt Q8TDX7); conditions: at 1 µM
# [20] = target: T7, Serine/threonine-protein kinase Nek9 (Homo sapiens) (UniProt Q8TD19); conditions: at 0.1 µM;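 note: reported value is the mean percent inhibition of NEK9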
# T7 sequence (whole entry): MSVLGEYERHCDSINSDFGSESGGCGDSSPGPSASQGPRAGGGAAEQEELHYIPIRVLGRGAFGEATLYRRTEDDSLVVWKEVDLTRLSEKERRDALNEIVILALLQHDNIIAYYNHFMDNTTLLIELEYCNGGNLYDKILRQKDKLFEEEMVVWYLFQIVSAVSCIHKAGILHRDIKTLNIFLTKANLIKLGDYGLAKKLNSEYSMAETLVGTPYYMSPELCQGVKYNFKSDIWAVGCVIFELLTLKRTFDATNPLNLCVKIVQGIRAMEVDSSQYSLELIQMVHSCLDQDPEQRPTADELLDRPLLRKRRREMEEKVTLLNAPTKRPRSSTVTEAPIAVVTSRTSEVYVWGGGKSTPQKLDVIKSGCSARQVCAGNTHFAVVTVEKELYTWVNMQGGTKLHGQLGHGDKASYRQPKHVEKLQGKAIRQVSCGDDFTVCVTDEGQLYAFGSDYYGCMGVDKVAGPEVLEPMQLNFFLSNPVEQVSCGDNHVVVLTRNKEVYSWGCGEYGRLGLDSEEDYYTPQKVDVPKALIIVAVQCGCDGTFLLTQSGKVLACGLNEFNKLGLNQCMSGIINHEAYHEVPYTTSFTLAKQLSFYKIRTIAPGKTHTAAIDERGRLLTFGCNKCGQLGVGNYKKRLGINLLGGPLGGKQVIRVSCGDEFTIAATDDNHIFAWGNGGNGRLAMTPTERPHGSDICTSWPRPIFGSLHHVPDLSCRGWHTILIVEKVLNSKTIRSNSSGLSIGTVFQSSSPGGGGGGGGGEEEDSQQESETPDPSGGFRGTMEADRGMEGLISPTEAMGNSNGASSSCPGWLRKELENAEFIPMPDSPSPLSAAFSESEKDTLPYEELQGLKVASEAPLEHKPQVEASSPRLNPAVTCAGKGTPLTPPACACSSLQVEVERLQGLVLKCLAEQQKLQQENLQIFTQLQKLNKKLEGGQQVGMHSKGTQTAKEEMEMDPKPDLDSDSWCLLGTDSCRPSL
# Chain of Serine/threonine-protein kinase Nek7 (Homo sapiens) (Q8TDX7 whole entry, looked up): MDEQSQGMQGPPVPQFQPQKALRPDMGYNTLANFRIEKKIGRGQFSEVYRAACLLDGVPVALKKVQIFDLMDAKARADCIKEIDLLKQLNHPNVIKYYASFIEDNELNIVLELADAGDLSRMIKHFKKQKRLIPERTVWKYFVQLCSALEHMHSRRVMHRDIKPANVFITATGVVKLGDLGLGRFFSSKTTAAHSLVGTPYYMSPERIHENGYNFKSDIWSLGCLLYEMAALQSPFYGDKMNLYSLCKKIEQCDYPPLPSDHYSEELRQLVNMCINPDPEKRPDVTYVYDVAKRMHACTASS
# Chain of Serine/threonine-protein kinase Nek6 (Homo sapiens) (Q9HC98 whole entry): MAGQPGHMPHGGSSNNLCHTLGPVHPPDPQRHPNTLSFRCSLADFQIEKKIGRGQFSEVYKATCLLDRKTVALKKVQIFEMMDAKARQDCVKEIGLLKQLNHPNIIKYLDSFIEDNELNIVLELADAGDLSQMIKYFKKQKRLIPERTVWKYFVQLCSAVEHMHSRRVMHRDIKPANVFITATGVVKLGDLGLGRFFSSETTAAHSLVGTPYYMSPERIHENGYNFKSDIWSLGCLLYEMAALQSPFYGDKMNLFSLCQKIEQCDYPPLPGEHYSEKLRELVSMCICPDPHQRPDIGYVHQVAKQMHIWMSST
# Chain of Casein kinase II subunit alpha (Homo sapiens) (P68400 whole entry, looked up): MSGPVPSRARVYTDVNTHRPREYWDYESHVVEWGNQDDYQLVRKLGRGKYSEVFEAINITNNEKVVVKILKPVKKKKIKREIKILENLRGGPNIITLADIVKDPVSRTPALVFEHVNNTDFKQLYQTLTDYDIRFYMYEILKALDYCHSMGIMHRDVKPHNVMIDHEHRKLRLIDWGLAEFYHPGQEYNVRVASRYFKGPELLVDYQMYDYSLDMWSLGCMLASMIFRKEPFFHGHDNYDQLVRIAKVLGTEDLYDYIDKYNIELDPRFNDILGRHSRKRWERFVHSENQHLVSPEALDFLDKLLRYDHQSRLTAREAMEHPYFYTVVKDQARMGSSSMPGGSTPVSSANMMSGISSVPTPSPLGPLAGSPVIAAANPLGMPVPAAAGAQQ
# Chain of Sphingosine kinase 1 (Homo sapiens) (Q9NYA1 whole entry): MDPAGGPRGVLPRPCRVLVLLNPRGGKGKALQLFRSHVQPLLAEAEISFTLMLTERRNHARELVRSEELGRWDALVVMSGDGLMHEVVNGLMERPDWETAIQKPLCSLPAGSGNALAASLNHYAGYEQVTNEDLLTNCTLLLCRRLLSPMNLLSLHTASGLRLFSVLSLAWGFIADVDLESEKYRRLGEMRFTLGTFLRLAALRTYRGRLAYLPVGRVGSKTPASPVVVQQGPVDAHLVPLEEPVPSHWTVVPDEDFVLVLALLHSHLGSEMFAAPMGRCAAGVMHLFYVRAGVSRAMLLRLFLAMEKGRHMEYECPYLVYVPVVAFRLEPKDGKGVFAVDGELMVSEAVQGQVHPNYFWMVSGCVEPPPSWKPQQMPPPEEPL
compound,measurement,setting,value
CN(C)c1cc2c(Nc3ccc4c(cnn4Cc4ccccc4)c3)ncnc2cn1,inhibition,[1],-2%
same,inhibition,[2],-0.22%
same,inhibition,[3],-1.13%
same,inhibition,[4],1.2%
same,inhibition,[5],-0.12%
same,inhibition,[6],3.64%
same,inhibition,[7],8.41%
same,inhibition,[8],3.68%
same,inhibition,[9],3.14%
same,inhibition,[10],3.9%
same,inhibition,[11],3.38%
same,inhibition,[12],0.59%
same,inhibition,[13],2.49%
same,inhibition,[14],3.29%
same,inhibition,[15],3.45%
same,inhibition,[16],0.57%
same,inhibition,[17],2.34%
same,inhibition,[18],1.52%
same,inhibition,[19],1.66%
same,inhibition,[20],6.89%
